This is an account of results in PubChem BioAssay (Tox21).

The structures appear in SMILES notation. Unmarked numbers belong to inactive results. Inconclusive results are not listed. Activity calls are given as the source filed them. Unless noted, calls follow the shape of the dose curve; as a rule, active = well fitted curve in the direction sought with a large enough effect in the repeat runs; inconclusive = weak or mixed curves; inactive = no such curve, though single readings can be large; an effect the other way counts as inactive or inconclusive.

Test [1] in a line: qHTS assay to identify small molecule agonists of H2AX (AID 1224845; active = well fitted activation curve with a large enough effect in the signal ratio in the repeat runs, not every such curve was filed as active; the % refers to the signal ratio). A digest of the protocol:
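Wild-type CHO-K1 cells, plated overnight, exposed 3hr at 37C to 15 concentrations (0.76% DMSO final). Lysed, then HTRF anti-pH2AX (S139) cryptate and anti-H2AX-d2 antibodies, 24 hr room temperature; 665/620 nm emission read.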
(Quantitative high-throughput screening tests each substance at several concentrations.)

Test [2] in a line: qHTS assay to identify small molecule agonists of the hypoxia (HIF-1) signaling pathway (AID 1224846; active = well fitted activation curve with a large enough effect in the signal ratio in the repeat runs, not every such curve was filed as active; the % refers to the signal ratio). A digest of the protocol:
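A low-serum medium (0.5% dialyzed FBS) holding 2,000 HRE-bla ME-180 cells per well is preincubated for 5 hrs, dosed with compounds by pintool, and kept a further 17 hrs at 37C, 5% CO2 before CCF4-AM FRET detection of beta-lactamase.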

A short description of test [3]: qHTS assay to identify small molecule agonists of H2AX - cell viability counter screen (AID 1224847; calls by dose curve; also: top concentration of the series differs between compounds; nearly all actives have a fitted effect of over 30% in size). The gist of the method:
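For this counter screen, overnight-attached CHO-K1 cells received test compounds (15 concentrations, 0.76% DMSO final); 3 hr later at 37C, CellTiter-Glo reagent was added and luminescence recorded after 30 min at room temperature.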

A short description of test [4]: qHTS assay to identify small molecule antagonists of the estrogen related receptor (ERR) signaling pathway from Tox21 library (AID 1224848). Also: nearly all actives have a fitted effect of over 50% in size. The gist of the method:
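Luminescent reporter read-out (ONE-Glo) from NTP's ERR cell line after 18 h treatment at 37 C with DMSO-dissolved Tox21 compounds; cells pre-plated 6 h beforehand at 2,000 per well.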

The nature of test [5]: qHTS assay to identify small molecule agonists of the estrogen related receptor (ERR) signaling pathway from Tox21 library (AID 1224849; calls by dose curve; also: nearly all actives have a fitted effect of over 15% in size). The settings on record: ERR reporter cell line, ONE-Glo luciferase, 18 h; at 92.4 µM (top of the series) unless noted. The gist of the method:
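Screening used an NTP-provided ERR luciferase cell line. Compounds in DMSO were added 6 h after seeding and left 18 h at 37 C before a 30 min ONE-Glo step and luminescence reading.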

Test [6] in a line: qHTS RealTime-Glo MT Cell Viability Assay in HepG2 cells - 24 hour (AID 1224867). Also: nearly all actives have a fitted effect of over 50% in size. The gist of the method: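 HepG2 cells (600/well) were dispensed with RealTime-Glo reagents, incubated 5 h at 37 °C, then treated with compounds in DMSO for up to 40 h. Nonlytic NanoLuc luminescence reflecting viable cells was read at each stated time point.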
Test [7] can be described thus: qHTS RealTime-Glo MT Cell Viability Assay in HEK293 cells - 32 hour (AID 1224868). Also: nearly all actives have a fitted effect of over 50% in size. Also: potency is read from the fitted curve at half-maximal effect. A digest of the protocol: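 HEK293 cells seeded with NanoLuc/prosubstrate reagent, rested 5 h at 37 C, then dosed and kept at 37 C up to 40 h. Nonlytic real-time luminescence from viable cells read at 0, 8, 16, 24, 32 and 40 h.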
Test [8] in a line: A CellTox Green Cytotoxicity Assay to monitor cytotoxicity in HEK293 cells - 0 hour (AID 1224869). Also: nearly all actives have a fitted effect of over 50% in size. The gist of the method: (§1)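 Fluorescence intensity, read at 0, 8, 16, 24, 32 and 40 h of compound treatment, reflected dye binding to DNA of dead HEK293 cells; compounds (23 nL, DMSO) were added 5 h after plating cells with reagent.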
A short description of test [9]: qHTS RealTime-Glo MT Cell Viability Assay in HepG2 cells - 40 hour (AID 1224870). Also: nearly all actives have a fitted effect of over 50% in size. The gist of the method:
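HepG2 cells (600/well) mixed with RealTime-Glo MT reagent, settled 5 h at 37 C/5% CO2 before compound addition. Nonlytic NanoLuc luminescence from viable-cell prosubstrate reduction read repeatedly during 40 h treatment at 37 C.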

Test [10] in a line: A CellTox Green Cytotoxicity Assay to monitor cytotoxicity in HEK293 cells - 40 hour (AID 1224871). Also: nearly all actives have a fitted effect of over 45% in size. The gist of the method:
as §1
% is scaled to controls: 0 for no effect and ±100 for the full control effect.

For `Cc1cc(C)c(C(=O)P(=O)(C(=O)c2c(C)cc(C)cc2C)c2ccccc2)c(C)c1`, the Potency entry in test [1], in [3], in test [4], in test [6], in test [7] and in test [8] was “inactive” throughout. The Potency entry in test [9] and in [10] was “inactive” in each case. The call in test [2] was inactive. Further, the activity change, positive = activation in [5] was -2.99%.

For the molecule `CCOC(=O)C1(c2ccccc2)CCN(CCc2ccc(N)cc2)CC1`, the Potency result in test [1], in test [3], in test [4], in test [6], in [7] and in [8] was “inactive” throughout. Moreover, the Potency entry in test [9] and in test [10] was “inactive” in each case. Besides, in test [2], the molecule was classed as inactive. In addition, the activity change, positive = activation in [5] was -11.7% [at 42.5 µM].

Consider `CCC#N`, for which the Potency entry in [1], in [3], in [4], in [6], in test [7] and in [8] was “inactive” each time. For the same molecule, the Potency result in test [9] is “inactive”. In addition, the molecule was classed as inactive in [2]. In addition, the activity change, positive = activation in [5] is 0.336%.

In the case of `CCS(=O)(=O)C(C)(C)S(=O)(=O)CC`, the Potency result in test [1], in test [3], in [4], in test [6], in [7] and in [8] was “inactive” each time. In addition, the Potency entry in test [9] and in test [10] was “inactive” each time. Moreover, in [2], the molecule was called inactive. Also, the activity change, positive = activation in test [5] was 3.77% [at 42.5 µM].

As for `COC(=O)c1c(C(F)F)nc(C(F)(F)F)c(C2=NCCS2)c1CC(C)C`, the Potency entry in test [1], in test [3], in [4], in test [6], in [7] and in test [8] was “inactive” throughout. The Potency result in test [9] and in [10] was “inactive” throughout. Also, in test [2], the molecule was classed as inactive. For the same molecule, in test [5], the activity change, positive = activation was 1.38%.

As for `C[N+](=O)[O-]`, the Potency entry in [1], in test [3], in test [4], in [6], in [7] and in [8] was “inactive” throughout. Also, the Potency entry in test [9] and in [10] was “inactive” in each case. Besides, the molecule was classed as inactive in test [2]. Further, the activity change, positive = activation in test [5] is 6.34%.

Take `COP(=S)(OC)Oc1c(Cl)cc(C)cc1Cl`: the Potency entry in [1], in [3], in [4], in [6], in test [7] and in test [8] was “inactive” throughout. Also, the Potency entry in [9] and in [10] was “inactive” throughout. Besides, in test [2], the molecule was classed as inactive. Also, the activity change, positive = activation in test [5] is 0.872%.

Consider `CN1CCC(O)(c2ccc(F)cc2)C(C(=O)c2ccc(F)cc2)C1` (stereo unspecified), for which the Potency result in test [1], in [3], in test [4], in [6], in [7] and in test [8] was “inactive” in each case. The molecule was classed as inactive in test [2]. Besides, in test [5], the activity change, positive = activation is 0.426% [at 42.5 µM].

Take `Cc1nnc2n1-c1sc(CCC(=O)N3CCOCC3)cc1C(c1ccccc1Cl)=NC2`: the Potency result in test [1], in [3], in test [4], in test [6], in [7] and in test [8] was “inactive” each time. Further, the Potency entry in test [9] and in [10] was “inactive” throughout. Further, in test [2], the result was inactive. The activity change, positive = activation in test [5] was 1.19% [at 42.5 µM].

As to `CC(=O)Nc1cc([As](=O)(O)O)ccc1O`, the Potency result in [1], in test [3], in test [4], in test [6], in test [7] and in test [8] was “inactive” each time. In addition, the Potency entry in test [9] and in test [10] was “inactive” throughout. Moreover, the outcome in [2] was inactive. For the same molecule, the activity change, positive = activation in test [5] is -16.7% [at 42.5 µM].

Consider `CCCCOC(=O)[C@@H](C)Oc1ccc(Oc2ccc(C#N)cc2F)cc1`, for which the Potency entry in [1], in test [3], in test [4], in test [6], in test [8] and in test [9] was “inactive” each time. Further, the Potency entry in test [10] was “inactive”. For the same molecule, the outcome in test [2] was inactive. Besides, the activity change, positive = activation in test [5] was -5.11%. In addition, in test [7], the Potency is 21.7 µM (active).

Take `CCN(CC)CCOC(=O)C(C)(c1ccccc1)c1ccccc1`: the Potency entry in test [1], in test [3], in [4], in test [6], in test [7] and in test [8] was “inactive” throughout. For the same molecule, the Potency result in test [9] and in test [10] was “inactive” in each case. Further, in [2], the outcome was inactive. Besides, the activity change, positive = activation in [5] was 0.519% [at 42.5 µM].

As for `NC(=O)O`, the Potency entry in test [1], in [3], in [4], in [6], in [7] and in test [8] was “inactive” each time. In addition, the Potency result in [9] and in test [10] was “inactive” each time. Further, the molecule was called inactive in test [2]. The activity change, positive = activation in test [5] is -1.74%.

Consider `CNNC`, for which the Potency entry in test [1], in test [3], in test [4], in test [6], in test [7] and in [8] was “inactive” in each case. Moreover, the Potency entry in test [9] and in test [10] was “inactive” in each case. Besides, the molecule was classed as inactive in [2]. In test [5], the activity change, positive = activation is 6.11%.

As for `N#CCNCC#N`, the Potency entry in test [1], in [3], in test [4], in [6], in [7] and in test [8] was “inactive” throughout. Further, the Potency result in [9] and in test [10] was “inactive” throughout. Also, the molecule was classed as inactive in [2]. For the same molecule, the activity change, positive = activation in [5] was 2.04%.

Turning to `C[C@]12CC[C@H]3[C@@H](CCC4=CC(=O)CC[C@@]43C)[C@@H]1CC[C@@H]2C(=O)O`, the Potency result in test [1], in [3], in [4], in [6], in test [7] and in [8] was “inactive” each time. Moreover, the Potency entry in [9] and in test [10] was “inactive” in each case. Further, the molecule was classed as inactive in test [2]. Moreover, in [5], the activity change, positive = activation was -8.07% [at 42.5 µM].

Consider `COc1cc(OC)nc(NC(=O)NS(=O)(=O)c2ncccc2OCC(F)(F)F)n1`, for which the Potency result in test [1], in test [3], in test [4], in test [6], in test [7] and in test [8] was “inactive” each time. Further, the Potency entry in test [9] and in test [10] was “inactive” each time. In test [2], the molecule was called inactive. Further, in test [5], the activity change, positive = activation was 9.4%.

As to `CC1(C)C(=O)NC(=O)NC1=O`, the Potency entry in [1], in test [3], in test [4], in [6], in [7] and in [8] was “inactive” each time. Further, the Potency entry in test [9] is “inactive”. The molecule was called inactive in [2]. For the same molecule, the activity change, positive = activation in test [5] is -0.272%.

As to `CNC(=O)Oc1ccccc1C1OCCO1`, the Potency result in test [1], in test [3], in test [4], in test [6], in [7] and in test [8] was “inactive” in each case. Further, the Potency result in test [9] and in test [10] was “inactive” each time. The outcome in [2] was inactive. In addition, the activity change, positive = activation in test [5] was 4.32%.

`CCC(Cl)[N+](=O)[O-]` (stereo unspecified): the Potency result in test [1], in test [3], in test [4], in test [6], in [7] and in [8] was “inactive” each time. Moreover, the Potency entry in test [9] and in test [10] was “inactive” throughout. In addition, the call in [2] was inactive. Moreover, in test [5], the activity change, positive = activation is -7.71%.

Turning to `COCC(=O)N(c1c(C)cccc1C)N1CCOC1=O`, the Potency entry in [1], in [3], in test [4], in [6], in test [7] and in test [8] was “inactive” in each case. In addition, the Potency entry in test [9] and in test [10] was “inactive” in each case. The result in test [2] was inactive. For the same molecule, the activity change, positive = activation in test [5] is 0.713%.

For the molecule `COc1cc(OC)nc(Sc2cccc(Cl)c2C(=O)O)n1`, the Potency entry in test [1], in [3], in test [4], in [6], in [7] and in test [8] was “inactive” each time. For the same molecule, the Potency result in test [9] and in test [10] was “inactive” throughout. The molecule was called inactive in test [2]. Besides, the activity change, positive = activation in test [5] was 0.33%.

For the molecule `CCOC(=O)CP(=O)(OCC)OCC`, the Potency result in test [1], in test [3], in [4], in test [6], in test [7] and in test [8] was “inactive” throughout. The Potency entry in [9] and in [10] was “inactive” throughout. Moreover, the outcome in test [2] was inactive. Further, the activity change, positive = activation in test [5] was 4.99%.
